Assay results as given in PubChem BioAssay AID624351 (Southern Research Specialized Biocontainment Screening …, 2012).
In all, about 2,400 compounds went through this assay and about 1,400 (58%) were called active.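 How the source made its calls: active means inhibition of 30% or more at any tested dose; inconclusive means primary hits over the limit that were never retested; inactive means the rest.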 The set was probably picked from earlier hits. The list shows a part of the results.

test: coupled detection enzyme interference, dose response, artefact control for MgcRacGAP inhibitor project, biochemical, coupled enzyme counter-screen (AID 624351); conditions: ADP Hunter coupled enzyme counter-screen, fluorescence, no MgcRacGAP; series mostly up to 80 µM;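 further: signal is the ADP detection kit reading of free GDP without any GAP enzyme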;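 on inhibition: 0% = median positive control wells and 100% = median negative control wells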

| SMILES | IC50 | inhibition |
| --- | --- | --- |
| COc1cccc(CNc2ccc(N3CCCCC3)cc2)c1OC | 4.01 µM (active) |  |
| Cc1cc(=O)[nH]c2c(N=Nc3ccc(O)cc3)c(N)nn12 | 13.2 µM (active) |  |
| O=C(NC(=S)N1CCN(c2ccc(O)cc2)CC1)c1ccco1 | 38.7 µM (active) |  |
| COc1cc(-c2nc3cnccn3c2Nc2c(C)cccc2C)ccc1O | 52.8 µM (active) |  |
| Cc1ccc(-c2cc(C(=O)N3CCN(c4ccc(O)cc4)CC3)c3ccccc3n2)cc1 | 83.4 µM (active) |  |
| COc1ccc(N2CCN(C(=O)CCCn3c(=O)c4cccn4c4cccnc43)CC2)cc1 | inactive |  |
| O=C(Oc1ccc2c(c1)OCO2)c1ccncc1 | inactive |  |
| CCCCN(C)C(=O)C1CCN(Cc2ccc(OCc3ccccc3)cc2)CC1 | inactive |  |
| CCOc1cc(-c2cc(-c3ccc(N)cc3)nc(N)c2C#N)ccc1O | inactive |  |
| CCOC(=O)/C(C#N)=C1/C(=O)N(Cc2ccccc2)c2ccccc21 | inactive |  |
| COc1cc(CN2CCC(C(=O)NC3CCCC3)CC2)ccc1O | inactive |  |
| CCN1CCN(CC(=O)Nc2nc3ccccc3s2)CC1 | inactive |  |
| CC1N(C)c2cccc3cccc(c23)N1C | 21 µM (active) |  |
| O=C1NC(=S)NC1=Cc1ccc(O)cc1 | 10.2 µM (active) |  |
| COCc1cc(S(=O)c2ccc(Cl)cc2)nc(C)n1 (stereo not drawn) | inactive |  |
| O=C(Nc1ccc(C2=NCCN2)cc1)c1ccc(C(=O)Nc2ccc(C3=NCCN3)cc2)c([N+](=O)[O-])c1 | inactive |  |
| Nc1nc(N)c2[nH]c(=S)[nH]c2n1 | inactive |  |
| Cc1ccc(S(=O)(=O)Nc2ccc(N(C)C)cc2)cc1 | 31.3 µM (active) |  |
| NNc1ccc([N+](=O)[O-])c2[nH][nH]c(=O)c12 |  | -1.61% [at 10 µM] (inactive) |
| O=[N+]([O-])/C=C/c1cc2ccccc2[nH]1 | inactive |  |
| CCn1c2ccccc2c2cc(NC(=O)CNC)ccc21 | inactive |  |
| CC1CN(CCOCCOc2ccccc2-c2ccccc2)CC(C)O1 (stereo not drawn) | inactive |  |
| Cc1cs/c(=N\N=C\c2ccc(O)cc2)n1Cc1ccco1 | 25.9 µM (active) |  |

| SMILES | IC50 | inhibition |
| --- | --- | --- |
| COc1ccccc1CNCC(=O)N1CC(=O)Nc2ccccc21 | inactive |  |
| Nc1ccc2[nH]c(=S)sc2c1 | inactive |  |
| COc1cc(NCCC(=O)c2cccs2)c(OC)cc1Cl | 58.1 µM (active) |  |
| CCOC(=O)c1[nH]c(=S)n(Cc2ccccc2)c1C(=O)OCC | 41.9 µM (active) |  |
| O=C(O)c1ccc(S(=O)(=O)c2ccc3c(c2)C(=O)N(NC(=O)c2cccnc2)C3=O)cc1 | inactive |  |
| Cc1cc(OCCCCCN2CCCC2)ccc1Cl | inactive |  |
| CCN(CC)c1ccc(NC(=O)Nc2ccccc2)cc1 | 53.3 µM (active) |  |
| Cc1[nH]c2ccccc2c1/C=N\NC(=O)CNc1ccc2c(c1)OCO2 | inactive |  |
| Cc1ccc(C(C2=C(O)CC(C)(C)CC2=O)C2C(=O)CC(C)(C)CC2=O)s1 (stereo not drawn) | inactive |  |
| CCOC(=O)N/N=C/c1ccc(N2CCOCC2)s1 | 53 µM (active) |  |
| Cc1ccc(NC(=O)CCC(=O)N/N=C/c2ccc(O)cc2)cc1 | 51.5 µM (active) |  |
| CC1=NOC(=O)/C1=C\c1ccc(-c2ccc(Cl)c(C(=O)O)c2)o1 | inactive |  |
| CC[N+](CC)(CC)CCCCOc1ccc2c(c1)C(=O)c1cc(OCCCC[N+](CC)(CC)CC)ccc1-2 | inactive |  |
| COc1ccccc1-c1cn[nH]c1-c1ccc(O)cc1O | 51.4 µM (active) |  |
| O=C(N/N=C/c1ccc(O)c(O)c1)c1ccc(-n2cnnn2)cc1 | 18.7 µM (active) |  |
| O=[N+]([O-])c1ccccc1Nc1ccc(O)cc1 | 16.3 µM (active) |  |
| COCCNC(=O)CN(C(=O)Cn1nnc2ccccc21)c1ccc(C)cc1 | inactive |  |
| CN1/C(=N\O)c2cccc3cccc1c23 | 54 µM (active) |  |
| Oc1ccc2ccccc2c1Br | 15.8 µM (active) |  |
| S=c1[nH]c2ccccc2n2c(=S)[nH]nc12 | 51.8 µM (active) |  |
| O=C(CN1CCCCCC1)NN(Cc1ccccc1)c1ccccc1 | inactive |  |
| CC(C)C(=O)Nc1ccc(Nc2ccccc2)cc1 | 52.3 µM (active) |  |
| O=C(O)C1CSC(c2ccco2)N1 (stereo not drawn) | inactive |  |

| SMILES | IC50 | inhibition |
| --- | --- | --- |
| O=C1C=CC(=O)N1c1ccc(Nc2ccccc2)cc1 | 34 µM (active) |  |
| Nc1ccc2[nH]c(=S)[nH]c2c1 | 21 µM (active) |  |
| Cc1nc(C)c(CC(=O)N/N=C/c2ccc(O)cc2)c(=O)[nH]1 | 75.8 µM (active) |  |
| c1ccc(OCCCN2CCCC2)cc1 | inactive |  |
| N=C(N)c1ccc(N=Nc2c(O)ccc3c2[nH]c2ccccc23)cc1 | 18 µM (active) |  |
| O=C1/C(=C\c2ccccc2)CN(C(=O)CCN2CCCCC2)C/C1=C/c1ccccc1 | inactive |  |
| Oc1ccc(-c2csc(-c3cccnc3)n2)c(O)c1 | 43.4 µM (active) |  |
| COc1cc(CCNC2=CC(=O)c3ncccc3C2=O)ccc1O | 70.9 µM (active) |  |
| COc1cc(/C=N/NC(=O)c2ccccc2NS(=O)(=O)c2cccs2)ccc1O | 79 µM (active) |  |
| Cc1nonc1C(=O)N/N=C/c1ccc(O)c(O)c1 | 17.7 µM (active) |  |
| Cc1cc(=O)c2c(O)c(O)ccc2o1 | 41.8 µM (active) |  |
| O=S1(=O)N=C(Nc2ccc(O)cc2)c2ccccc21 | 29.2 µM (active) |  |
| C[n+]1c(-c2ccccc2)cc2c(=Cc3ccc([N+](=O)[O-])cc3)c3ccccc3n21 | inactive |  |
| Nc1ccc(N2CCCCC2)c(Cl)c1 | 37.9 µM (active) |  |
| N#C/C(=C/c1ccc2c(c1)OCO2)C(=O)Nc1ccc(O)cc1 | 62.6 µM (active) |  |
| O=C(Cc1coc2cc(O)ccc12)NNC(=O)c1cccs1 | 33.8 µM (active) |  |
| Cc1nonc1C(=O)N/N=C/c1ccc(O)cc1O | 72 µM (active) |  |
| C=CC[n+]1c(/C=C/c2ccc(OC(C)=O)c(OC)c2)ccc2ccccc21 | inactive |  |
| CC1(C)CC(=O)C(C(C2=C(O)CC(C)(C)CC2=O)c2ccc(Br)s2)C(=O)C1 (stereo not drawn) | inactive |  |
| Cc1ccc(N2CC(C(=O)Nc3ccc(N(C)C)cc3)CC2=O)cc1C (stereo not drawn) | 62.4 µM (active) |  |
| COc1cc(/C=C/C(=O)OCC(=O)Nc2cc(S(=O)(=O)N3CCCCC3)ccc2C)ccc1O | 60.2 µM (active) |  |
| COc1cc(CN2CCC(C(=O)NC3CCCC3)CC2)cc(Br)c1O | inactive |  |
